Drawing on the supplement of paper PMC6555819, this text covers PBM binding z-score for 40 sequences.

The first assay relates to PPARg:RXRa 270nM:90nM, anti-RXR (NR concentration 270 nM, RXRa partner concentration 90 nM). Nature of the assay: PBM binding z-score (relative to random genomic background probes); higher = stronger binding; sequences stand for … in GC…GCGATTGACAGCGTAGAATGAAGG
The procedure, abridged:
(§1)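 The probes on custom Agilent 4×180K protein-binding microarrays were double-stranded, with 34-nt variable regions bearing direct-repeat seeds, single-nucleotide variants, half-site ablations and random human genomic background sequences. Incubation lasted 1 h with ligand-free nuclear receptor dimers in PBS pH 7.4, 2% milk, 0.02% Triton X-100, 1 mM DTT, 0.2 mg/mL BSA and 0.4 mg/ml salmon testes DNA. Antibodies against each partner (one per run) detected bound dimers, and fluorescence scans were regression-normalized. Binding z-scores take the random background probes as reference.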
Consider AATACAGGGTCATCGTAGGCCAGAGAACGCACAG, for which the PBM binding z-score worked out at 6.17.

CCGACTGGGGCATAAGGTTACGATAAGCCAGCCC gave a PBM binding z-score of 3.55.

Regarding CGTCCAAGGTCAGAGAGGTAAGTGAATGCCGAGT, the PBM binding z-score came to 2.66.

TCGAGTAGGTTACCAATGGGGCGTTCAGCTTTCT returned a PBM binding z-score of 1.06.

The sequence CCTCCTGGGCCAAAGGTCATTGATTCCAATGCTC had a PBM binding z-score of 8.76.

In turn, GCGACTGGGGCATCAGGAGGTTACCATAACTTAA had a PBM binding z-score of 1.26.

For the sequence CCTATTAGTTGACCATAAGGGCAACGGAAGCTCG, the PBM binding z-score came to 0.511.

The sequence CAAACTAGGTCAACGGAAGGTCAAAGTCCGCATG had a PBM binding z-score of 7.24.

On to ACTATTAGTTGAGACGCGGGCAACCGATAGGTTG, for which the PBM binding z-score is -0.414.

ACTAGTTAGTCAGCTGAGGTCACACACAATTCGG gave a PBM binding z-score of 1.98.

ATCGAAAGGTCGAAGGTGAATATACCCACCCGAA registered a PBM binding z-score of 5.45.

On to ATATCTAGGTTAGCTGGGGTCATTCAGACTAGGC, for which the PBM binding z-score was determined as 5.22.

TCTTGTAGATCAAGCAGGTTAAGAAGGCCTGAGT registered a PBM binding z-score of 1.15.

CCAGACAGGTTAAAGGTAACTCAGTCTGGTACGC: the PBM binding z-score came to 4.78.

The sequence TCTTGTAGATCAAAGGTTAAGTAAGCCGAAGCCT yielded a PBM binding z-score of 8.32.

Turning to TCTGCAAGGTCAGTTGGTCAGCTAACGAGCTGCC, the PBM binding z-score was determined as 2.47.

In turn, TTACCAAGGTGAAGGTCGCTGATCCCTCTGTAGA returned a PBM binding z-score of 4.12.

ACTTACGGGGCAACGAGGTTATAGCACGCGTATA yielded a PBM binding z-score of 1.26.

TCTGCTAGGTCAACGATGGTCAGCCAATCTGCTA came in with a PBM binding z-score of 3.17.

Turning to ATCTCTACGTAACCAAGTTCAGTGAATGCCGAAC, the PBM binding z-score is 0.137.

In the case of GCTATTAGTTGAAAGGGCATCCGAATGATTCTCG, the PBM binding z-score came out at 4.39.

For CGAACTAGGTCGTTGACAGGACAGTGAATAGTAA, the PBM binding z-score was 2.02.

Sequence TCATATAGGTAACAGGTGAAAGTCGGTGTGGTAA had a PBM binding z-score of 6.22.

Sequence AGAATGAGGTTACCAAAGATCAGGGACACGCTTG displayed a PBM binding z-score of 2.9.

As for CGAACTAGGTCAAGGACAGTGCATCTCCGCACGC, the PBM binding z-score worked out at 6.31.

CCTACTGGGCCATCTGGTCATTGATATCAACGTT showed a PBM binding z-score of 2.19.

In turn, CGTCCAAGGTCAAAGGAGGTCAGTGAAGACAGAT returned a PBM binding z-score of 5.46.

Regarding ACTAGCAGGCCAAGTTTGGGTGACTCAAACAAAG, the PBM binding z-score is -0.319.

CAAACTAGGTCACCGGAAGGTCAAAATCCGCATG displayed a PBM binding z-score of 7.79.

CCTGCTAGGTCAATGGTCAACTAAAGCAGCTCGC came in with a PBM binding z-score of 5.74.

On to CCAGACAGGTGAGAAGGTATCTCAGCCTCGATTA, for which the PBM binding z-score was -0.0698.

On to TCTAGCAAGCCAGAGGGTCACTCAAGAGGTACGG, for which the PBM binding z-score stood at 1.3.

In turn, CGTCCAAGGTCAGAGAGCTCAGTGAATGCCGAGT registered a PBM binding z-score of 2.52.

The sequence CGTCCAAGGTCAAGGTCAGCGAAAGAGACTCGAA registered a PBM binding z-score of 6.42.

Sequence CCTACTCGGCCATTCAGAGGTCATTGATCATATG registered a PBM binding z-score of 1.96.

Sequence TCGAATAGGTTACCAATGGGGCATTCAGCTTTCT gave a PBM binding z-score of 1.75.

ATCGAGAGGTCGAAGGTGAGTATACCCACCCGAA had a PBM binding z-score of 3.99.

On to CCTTGCAGGCCAGGGTCACTCAAGCATTTCGCTT, for which the PBM binding z-score came out at 2.11.

For the sequence TCGCGTAGGTTAGTCGGGGCATTCAGCCAACATA, the PBM binding z-score turned out to be 0.614.

AGGATGAGGTTACCAAAGATCAGGGAAACGCTTG registered a PBM binding z-score of 1.76.

The next assay relates to PPARg:RXRa 30nM:10nM, anti-RXR (NR concentration 30 nM, RXRa partner concentration 10 nM). Described as above. An outline of the steps: as §1
Consider AATACAGGGTCATCGTAGGCCAGAGAACGCACAG, for which the PBM binding z-score turned out to be 2.74.

In the case of CCGACTGGGGCATAAGGTTACGATAAGCCAGCCC, the PBM binding z-score amounted to 1.47.

Sequence CGTCCAAGGTCAGAGAGGTAAGTGAATGCCGAGT returned a PBM binding z-score of 0.414.

TCGAGTAGGTTACCAATGGGGCGTTCAGCTTTCT returned a PBM binding z-score of 0.919.

Sequence CCTCCTGGGCCAAAGGTCATTGATTCCAATGCTC showed a PBM binding z-score of 10.1.

GCGACTGGGGCATCAGGAGGTTACCATAACTTAA returned a PBM binding z-score of 0.00065.

The sequence CCTATTAGTTGACCATAAGGGCAACGGAAGCTCG displayed a PBM binding z-score of 0.321.

The sequence CAAACTAGGTCAACGGAAGGTCAAAGTCCGCATG showed a PBM binding z-score of 5.66.

With ACTATTAGTTGAGACGCGGGCAACCGATAGGTTG, the PBM binding z-score is -0.25.

Turning to ACTAGTTAGTCAGCTGAGGTCACACACAATTCGG, the PBM binding z-score was 0.769.

The sequence ATCGAAAGGTCGAAGGTGAATATACCCACCCGAA yielded a PBM binding z-score of 2.92.

The sequence ATATCTAGGTTAGCTGGGGTCATTCAGACTAGGC displayed a PBM binding z-score of 2.61.

As for TCTTGTAGATCAAGCAGGTTAAGAAGGCCTGAGT, the PBM binding z-score came out at 2.45.

CCAGACAGGTTAAAGGTAACTCAGTCTGGTACGC displayed a PBM binding z-score of 3.23.

Sequence TCTTGTAGATCAAAGGTTAAGTAAGCCGAAGCCT came in with a PBM binding z-score of 7.35.

For TCTGCAAGGTCAGTTGGTCAGCTAACGAGCTGCC, the PBM binding z-score came out at 1.5.

TTACCAAGGTGAAGGTCGCTGATCCCTCTGTAGA displayed a PBM binding z-score of 1.98.

Consider ACTTACGGGGCAACGAGGTTATAGCACGCGTATA, for which the PBM binding z-score turned out to be 0.448.

For TCTGCTAGGTCAACGATGGTCAGCCAATCTGCTA, the PBM binding z-score is 1.79.

With ATCTCTACGTAACCAAGTTCAGTGAATGCCGAAC, the PBM binding z-score is 0.163.

The sequence GCTATTAGTTGAAAGGGCATCCGAATGATTCTCG came in with a PBM binding z-score of 2.34.

As to CGAACTAGGTCGTTGACAGGACAGTGAATAGTAA, the PBM binding z-score is 0.441.

For the sequence TCATATAGGTAACAGGTGAAAGTCGGTGTGGTAA, the PBM binding z-score is 6.28.

For AGAATGAGGTTACCAAAGATCAGGGACACGCTTG, the PBM binding z-score was found to be 0.908.

On to CGAACTAGGTCAAGGACAGTGCATCTCCGCACGC, for which the PBM binding z-score is 3.38.

CCTACTGGGCCATCTGGTCATTGATATCAACGTT gave a PBM binding z-score of 0.303.

CGTCCAAGGTCAAAGGAGGTCAGTGAAGACAGAT registered a PBM binding z-score of 2.75.

With ACTAGCAGGCCAAGTTTGGGTGACTCAAACAAAG, the PBM binding z-score is -0.347.

The sequence CAAACTAGGTCACCGGAAGGTCAAAATCCGCATG returned a PBM binding z-score of 5.96.

As for CCTGCTAGGTCAATGGTCAACTAAAGCAGCTCGC, the PBM binding z-score was 4.25.

For the sequence CCAGACAGGTGAGAAGGTATCTCAGCCTCGATTA, the PBM binding z-score was -0.296.

As to TCTAGCAAGCCAGAGGGTCACTCAAGAGGTACGG, the PBM binding z-score was 1.51.

CGTCCAAGGTCAGAGAGCTCAGTGAATGCCGAGT: the PBM binding z-score came to 0.0748.

The sequence CGTCCAAGGTCAAGGTCAGCGAAAGAGACTCGAA gave a PBM binding z-score of 3.23.

For CCTACTCGGCCATTCAGAGGTCATTGATCATATG, the PBM binding z-score is 0.587.

In turn, TCGAATAGGTTACCAATGGGGCATTCAGCTTTCT had a PBM binding z-score of 2.94.

ATCGAGAGGTCGAAGGTGAGTATACCCACCCGAA displayed a PBM binding z-score of 1.81.

For the sequence CCTTGCAGGCCAGGGTCACTCAAGCATTTCGCTT, the PBM binding z-score is -0.339.

Consider TCGCGTAGGTTAGTCGGGGCATTCAGCCAACATA, for which the PBM binding z-score worked out at 0.929.

Sequence AGGATGAGGTTACCAAAGATCAGGGAAACGCTTG showed a PBM binding z-score of 0.744.
